# Values joined by “and” are separate entries in the source; they are usually repeats but may differ in a detail not shown here. Identical values can stand only once. Like-named read-outs stand apart in the source and are kept apart here.
# Key:
# EIF2AK1 = settings: concentration: 1 μM, replicates: in singlicate; n = 1
# EPHA1 = settings: concentration: 1 μM, replicates: in singlicate, n = 1
# EPHA2 = settings: concentration: 1 μM, replicates: in singlicate; n = 1
# EPHA3 = settings: concentration: 1 μM, replicates: in singlicate, n = 1
# EPHA4 = settings: concentration: 1 μM, replicates: in singlicate, n = 1
# EPHA5 = settings: concentration: 1 μM, replicates: in singlicate; n = 1
# EPHA6 = settings: concentration: 1 μM, replicates: in singlicate, n = 1
# EPHA7 = settings: concentration: 1 μM, replicates: in singlicate; n = 1
# EPHA8 = settings: concentration: 1 μM, replicates: in singlicate, n = 1
# EPHB1 = settings: concentration: 1 μM, replicates: in singlicate, n = 1
# EPHB2 = settings: concentration: 1 μM, replicates: in singlicate; n = 1
# EPHB3 = settings: concentration: 1 μM, replicates: in singlicate, n = 1
# EPHB4 = settings: concentration: 1 μM, replicates: in singlicate, n = 1
# EPHB6 = settings: concentration: 1 μM, replicates: in singlicate, n = 1
# ERBB2 = settings: concentration: 1 μM, replicates: in singlicate, n = 1
# ERBB3 = settings: concentration: 1 μM, replicates: in singlicate, n = 1
# ERBB4 = settings: concentration: 1 μM, replicates: in singlicate, n = 1
# ERK1 = system: T1, ERK1; settings: concentration: 1 μM, replicates: in singlicate; n = 1
# T1 construct: gene MAPK3
# ERK2 = system: T2, ERK2; settings: concentration: 1 μM, replicates: in singlicate; n = 1
# T2 construct: gene MAPK1
# ERK3 = system: T3, ERK3; settings: concentration: 1 μM, replicates: in singlicate, n = 1
# T3 construct: gene MAPK6
# 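Note: KINOMEscan kinase panel screen.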
smiles,measurement,setting,value
COc1ccc(-c2nc3n(c2-c2ccncc2)CCC3)cc1 [SKF-104493],%Inh,EIF2AK1,0%
same,%Inh,EPHA1; 1 µM,18% and 0%
same,%Inh,EPHA2,0%
same,%Inh,EPHA3; 1 µM,0% and 18%
same,%Inh,EPHA4; 1 µM,0% and 17%
same,%Inh,EPHA5,0%
same,%Inh,EPHA6; 1 µM,10% and 7%
same,%Inh,EPHA7,0%
same,%Inh,EPHA8; 1 µM,8% and 0%
same,%Inh,EPHB1; 1 µM,0% and 22%
same,%Inh,EPHB2,0%
same,%Inh,EPHB3; 1 µM,10% and 4%
same,%Inh,EPHB4; 1 µM,16% and 11%
same,%Inh,EPHB6; 1 µM,8% and 0%
same,%Inh,ERBB2; 1 µM,0% and 29%
same,%Inh,ERBB3; 1 µM,0% and 8%
same,%Inh,ERBB4; 1 µM,29% and 18%
same,%Inh,ERK1,0%
same,%Inh,ERK2,0%
same,%Inh,ERK3; 1 µM,0% and 9%
Cl.c1ccc(Cn2ncc3cc(Nc4ncnc5ccccc45)ccc32)cc1 [GW273749],%Inh,EIF2AK1,0%
same,%Inh,EPHA1,28%
same,%Inh,EPHA2,0%
same,%Inh,EPHA3,0%
same,%Inh,EPHA4,4%
same,%Inh,EPHA5,0%
same,%Inh,EPHA6,0%
same,%Inh,EPHA7,7%
same,%Inh,EPHA8,17%
same,%Inh,EPHB1,0%
same,%Inh,EPHB2,0%
same,%Inh,EPHB3,0%
same,%Inh,EPHB4,10%
same,%Inh,EPHB6,31%
same,%Inh,ERBB2,100%
same,%Inh,ERBB3,68%
same,%Inh,ERBB4,96.2%
same,%Inh,ERK1,0%
same,%Inh,ERK2,0%
same,%Inh,ERK3,57%
Nc1nc(-c2ccccn2)c(-c2ccnc3ccccc23)s1 [GW548057],%Inh,EIF2AK1,0%
same,%Inh,EPHA1,6%
same,%Inh,EPHA2,0%
same,%Inh,EPHA3,15%
same,%Inh,EPHA4,0%
same,%Inh,EPHA5,0%
same,%Inh,EPHA6,6%
same,%Inh,EPHA7,13%
same,%Inh,EPHA8,20%
same,%Inh,EPHB1,5%
same,%Inh,EPHB2,14%
same,%Inh,EPHB3,14%
same,%Inh,EPHB4,0%
same,%Inh,EPHB6,27%
same,%Inh,ERBB2,53%
same,%Inh,ERBB3,31%
same,%Inh,ERBB4,11%
same,%Inh,ERK1,0%
same,%Inh,ERK2,0%
same,%Inh,ERK3,10%
CNc1nccc(-c2c(-c3ccc(F)cc3)ncn2C2CCN(C)CC2)n1 [SB-222903],%Inh,EIF2AK1,0%
same,%Inh,EPHA1,0%
same,%Inh,EPHA2,0%
same,%Inh,EPHA3,2%
same,%Inh,EPHA4,1%
same,%Inh,EPHA5,0%
same,%Inh,EPHA6,0%
same,%Inh,EPHA7,0%
same,%Inh,EPHA8,0%
same,%Inh,EPHB1,9%
same,%Inh,EPHB2,0%
same,%Inh,EPHB3,2%
same,%Inh,EPHB4,0%
same,%Inh,EPHB6,0%
same,%Inh,ERBB2,0%
same,%Inh,ERBB3,0%
same,%Inh,ERBB4,2%
same,%Inh,ERK1,1%
same,%Inh,ERK2,0%
same,%Inh,ERK3,0%
Oc1ccc2ncnc(Nc3ccc(OCc4ccccc4)cc3)c2c1 [GI262866],%Inh,EIF2AK1,0%
same,%Inh,EPHA1,11%
same,%Inh,EPHA2,0%
same,%Inh,EPHA3,0%
same,%Inh,EPHA4,6%
same,%Inh,EPHA5,0%
same,%Inh,EPHA6,16%
same,%Inh,EPHA7,3%
same,%Inh,EPHA8,14%
same,%Inh,EPHB1,14%
same,%Inh,EPHB2,0%
same,%Inh,EPHB3,12%
same,%Inh,EPHB4,2%
same,%Inh,EPHB6,0%
same,%Inh,ERBB2,99.2%
same,%Inh,ERBB3,15%
same,%Inh,ERBB4,77%
same,%Inh,ERK1,0%
same,%Inh,ERK2,0%
same,%Inh,ERK3,3%
Cc1ccc(O)cc1Nc1cc(C(F)(F)F)nc2ccc(-c3ccncc3)cc12 [GW630823],%Inh,EIF2AK1,0%
same,%Inh,EPHA1,6%
same,%Inh,EPHA2,17%
same,%Inh,EPHA3,0%
same,%Inh,EPHA4,5%
same,%Inh,EPHA5,3%
same,%Inh,EPHA6,5%
same,%Inh,EPHA7,88%
same,%Inh,EPHA8,68%
same,%Inh,EPHB1,12%
same,%Inh,EPHB2,3%
same,%Inh,EPHB3,0%
same,%Inh,EPHB4,18%
same,%Inh,EPHB6,9%
same,%Inh,ERBB2,0%
same,%Inh,ERBB3,0%
same,%Inh,ERBB4,0%
same,%Inh,ERK1,2%
same,%Inh,ERK2,5%
same,%Inh,ERK3,9%
Cl.c1ccc(Cn2ccc3cc(Nc4ncnc5ccccc45)ccc32)cc1 [GW275568],%Inh,EIF2AK1,5%
same,%Inh,EPHA1,7%
same,%Inh,EPHA2,1%
same,%Inh,EPHA3,40%
same,%Inh,EPHA4,0%
same,%Inh,EPHA5,0%
same,%Inh,EPHA6,0%
same,%Inh,EPHA7,10%
same,%Inh,EPHA8,20%
same,%Inh,EPHB1,4%
same,%Inh,EPHB2,6%
same,%Inh,EPHB3,4%
same,%Inh,EPHB4,18%
same,%Inh,EPHB6,33%
same,%Inh,ERBB2,100%
same,%Inh,ERBB3,29%
same,%Inh,ERBB4,88%
same,%Inh,ERK1,0%
same,%Inh,ERK2,0%
same,%Inh,ERK3,4%

# — paper PMC5540273 (PLoS ONE, 2017)
